Inconclusive results are not listed. Entries that show only a call come without a potency. Active and inactive are the calls of the source. The call rests on the fitted dose curve; in most records, active means well fitted cell-killing curve with a large enough effect; inconclusive means small, poorly fitted or top-dose-only effect, or effect the other way; inactive means no such curve, though single readings can be large or run the other way.

Here are results for 40 compounds from PubChem BioAssay (NCATS).
Potency means the concentration at half of the fitted maximal effect.

A short description of this experiment: Viability qHTS for spleen associated tyrosine kinase inhibitor (SYKi) naive MV4-11 cells (AID 1963823). Further: nearly all actives have a fitted effect of over 40% in size. As to conditions: MV4-11 AML viability, CellTiter-Glo luminescence, 72 h; series mostly up to 45 µM. The text has this:
Department of Medicine, Hematology/Oncology
University Hospital Frankfurt, Germany.
Trials have shown promising clinical activity of the selective SYK inhibitor entospletinib in patients with high expressing HOXA9/MEIS1 acute leukemias. As the development of resistance mechanisms is a common problem in the use of targeted drugs, we performed a chemical library screen to identify drug sensitivities in SYK inhibitor resistant AML cells. […] Glucocorticoids are potent immunosuppressants which work in part by inhibiting the transcription of cytokine genes.
Described herein is a viability screen to look for activity in the SYK inhibitor naive cell line against four NCATS compound libraries (MIPE 5.0, NPC, NPACT, and Kinase) totaling 11372 compounds. Active hits were reacquired for confirmation and further secondary assay testing.
SEQUENCE No. (e.g., 1, 2, 3, etc.); […] (e.g., Cells, Incubation, Reagent, etc.); VALUE; DESCRIPTION.
1; Media; 2uL; white, solid-bottom Corning assay plate.
2; Compounds; 23nL; Echo acoustic dispenser.
3; Cell; 5uL; 500 cells per well.
4: Incubation; 72hr; 37 C, 5% CO2, 95% humidity.
5; Reagent; 3uL; CellTiter-Glo reagent (Promega).
6; Incubation; 10min; room temperature.
7; Detection; Luminescence; ViewLux plate reader (PerkinElmer).
NOTES (numbers refer to Sequence numbers above
1. Quantitative high-throughput screening (qHTS) of small molecule compounds was conducted on naive SYKi MV4-11 cell line.
2. Twenty-three nanoliter of small molecule compounds were added to each assay plates using the Echo acoustic dispenser (Beckman Coulter).
3. Cells were seeded into the assay plates at a final density of 500 cells in 5uL of media per well using the Multi-drop Combi dispenser.
4. Plates were covered with stainless steel gasketed lids and incubated for 72 hours at standard cell culture conditions.
5. Viability was assessed by adding 3uL of CellTiter-Glo detection reagent (Promega).
6. Plates were covered with gasket lids and incubated for 10 minutes at room temperature.
7. Luminescence was measured on a ViewLux plate reader (PerkinElmer).
For the compound `Cc1cn([C@H]2C[C@H](N=[N+]=[N-])[C@@H](CO)O2)c(=O)[nH]c1=O`, the Potency result is “inactive”.

For the compound `CC(C)[C@@H]1C(=O)N(S(C)(=O)=O)[C@@H]2CCN(C(=O)/C=C/CN3CCCCC3)[C@H]21`, the Potency result was “inactive”. On the same count and under the same terms, the entry for `CN(C)/N=N/c1nc[nH]c1C(N)=O` is “inactive”.

In the case of `CN(C(=O)c1c(O)c2ccccc2n(C)c1=O)c1ccccc1`, the Potency entry was “inactive”. The same measure, in the same setting: the entry for `CCCc1ncc(C[n+]2ccccc2C)c(N)n1` is “inactive”. On the same count and under the same terms, the entry for `CN(C)c1cc(NC(=O)CNC(C)(C)C)c(O)c2c1C[C@H]1C[C@H]3[C@H](N(C)C)C(=O)C(C(N)=O)=C(O)[C@]3(O)C(=O)C1=C2O` is “inactive”; for `CCC(CC)CC1(C(=O)Nc2ccccc2SC(=O)C(C)C)CCCCC1` it is “inactive”.

As to `CC1CC(=O)C2C(O)(C1)CC(O)C13OC1c1c(O)cccc1C(=O)C23O` (stereo not given), the Potency is 14.3 µM (active).

On to `C[C@@H](CN1CCC(n2c(=O)[nH]c3cc(Cl)ccc32)CC1)NC(=O)c1ccc2ccccc2c1`, for which the Potency was 20.6 µM (active). On the same count and under the same terms, the entry for `CC(=O)OCC(Cc1ccccc1)NC(=O)C(Cc1ccccc1)NC(=O)c1ccccc1` (stereo not given) is “inactive”.

For the compound `CC#CC(=O)Nc1ccc2ncnc(Nc3cccc(Br)c3)c2c1`, the Potency is 1.46 µM (active). The same measure, in the same setting: the entry for `CC1CCC2(C(=O)O)CCC3(C)C(=CCC4C5(C)CCC(OC(=O)/C=C/c6ccccc6)C(C)(C)C5CCC43C)C2C1C` (stereo not given) is “inactive”; for `Cc1nc2ccccc2c(-c2ccc3c4c(ccnc24)CCO3)c1[C@H](OC(C)(C)C)C(=O)O` it is “inactive”; for `CCOC(=O)c1cccc(CNc2ccc(N(C)C(=O)Nc3ccccc3)cc2)c1` it is 18.4 µM (active).

In the case of `CCOc1ncc(F)c(=O)[nH]1`, the Potency result was “inactive”. On the same count and under the same terms, the figure for `CC(C)Oc1ccc(C(=O)N[C@H](CNC(=O)CN(C)C)Cc2ccc(-c3cn4cccc([C@H](C)O)c4n3)cc2)cc1Cl` is 0.0263 µM (active); for `CC(=O)OC[C@H]1O[C@@H](n2ncc(=O)[nH]c2=O)[C@H](OC(C)=O)[C@@H]1OC(C)=O` it is “inactive”. Still for that read-out and setting: the figure for `CS(=O)(=O)N1CCC(NC(=O)c2[nH]ncc2NC(=O)c2c(Cl)cccc2Cl)CC1` is 0.934 µM (active); for `C=C1C[C@H]2[C@@H]3C=C(C)C4=CC(=O)CC[C@]4(C)[C@H]3CC[C@]2(C)[C@@]1(OC(C)=O)C(C)=O` it is 18.8 µM (active). Same read-out and setting: the entry for `OC/C=C/C=C/[C@H]1Cc2cc(O)cc(O)c2O1` is “inactive”; for `COc1cc(C[C@@]2(O)CO[C@@H](c3ccc(O[C@@H]4O[C@H](CO)[C@@H](O)[C@H](O)[C@H]4O)c(OC)c3)[C@H]2CO)ccc1O` it is “inactive”. Take `CCc1cc(C(N)=O)ccc1-n1nc(C(C)C)c2c(-n3cnc(-c4cnn(C)c4)c3)ccnc21`: the Potency is 0.372 µM (active). On the same count and under the same terms, the entry for `C=C[C@@]1(C)CCC2C(=CCC3[C@]2(C)CCC[C@@]3(C)C(=O)O)C1` (stereo not given in full) is “inactive”; for `C/C(=C/CO)CC[C@@H]1[C@@]2(C)CCC[C@](C)(C(=O)O)C2CC[C@@]1(C)O` (stereo not given in full) it is “inactive”; for `NC(=S)N/N=C/c1cccnc1` it is “inactive”. For the compound `O=C(O)/C(S)=C/c1ccc(I)cc1`, the Potency entry was “inactive”.

In the case of `CSc1ccc(C(=O)c2[nH]c(=O)[nH]c2C)cc1`, the Potency result was “inactive”. Consider `CN(C)c1ccc(C2O[C@@H](c3ccccc3)C[C@H](c3ccccc3)O2)cc1` (stereo not given in full), for which the Potency entry is “inactive”. Consider `O=S(=O)(Nc1ccc(-c2cccnc2)c2cccnc12)c1cccc(C(F)(F)F)c1`, for which the Potency is 6.61 µM (active). Same read-out and setting: the figure for `Nc1ccc(F)cc1NC(=O)c1ccc(CNC(=O)/C=C/c2cccnc2)cc1` is 1.66 µM (active); for `CS(=O)(=O)c1ccc([C@@H](CC2CCCC2)C(=O)Nc2nccs2)cc1` it is 8.33 µM (active). As to `COc1ccc(/C=C/C(=O)O[C@@H]2[C@@H](O[C@@H]3O[C@H](CO)[C@@H](O)[C@H](O)[C@H]3O)[C@@H](O)[C@H](O[C@H]3C4C=CO[C@@H](O[C@@H]5O[C@H](CO)[C@@H](O)[C@H](O)[C@H]5O)C4[C@@]4(CO)O[C@@H]34)O[C@H]2C)cc1` (stereo not given in full), the viability (% of control) is 75.2% [at 9.25 µM] (inactive). On to `CC(CO)C1CCC2(C)CC3C(CO)CC(O)C3C(C)(O)C/C=C/12` (stereo not given), for which the Potency result is “inactive”. Still for that read-out and setting: the entry for `OC[C@H]1O[C@@H](OC(CCCCc2ccc(O)cc2)CCc2ccc(O)cc2)[C@H](O)[C@@H](O)[C@@H]1O` (stereo not given in full) is “inactive”; for `CN(C)CCCN1c2ccccc2Sc2ccc(Cl)cc21` it is 10.6 µM (active). On the same count and under the same terms, the entry for `N#CC1(c2ccc(F)cc2)CCC(=O)CC1` is “inactive”; for `c1ccc2c(-c3cnn4cc(-c5ccc(N6CCNCC6)cc5)cnc34)ccnc2c1` it is 0.525 µM (active); for `CCC(C)(CN(C)C)OC(=O)c1ccccc1` (stereo not given) it is “inactive”. Still for that read-out and setting: the entry for `CCOc1ccc(NC(=O)CC(C)O)cc1` (stereo not given) is “inactive”; for `CCN=C1N[C@@H]2[C@@H](O)[C@H](O)[C@@H](CO)O[C@@H]2S1` it is “inactive”.
